Calls of active or inactive are those of the source.

For 16 compounds, z-score results are on record in PubChem BioAssay.

The nature of assay [1]: compound effects on lung adenocarcinoma cell viability – A549, calcein-AM fluorescence, 48 h, basal, profiling panel (AID 1162). The following applies: higher = more signal.
Assay [2] is described as follows: compound effects on differentiated 3T3-L1 adipocyte viability – cell-based, 3T3-L1 adipocytes, calcein-AM fluorescence, 48 h, basal, profiling panel (AID 1163). The settings on record: 3T3-L1 adipocytes viability, higher = more signal.
Assay [3] can be described thus: compound effects on hepatocellular carcinoma cell viability – HepG2, calcein-AM fluorescence, 48 h, basal, profiling panel (AID 1164). The following applies: higher = more signal.
Assay [4] in a line: compound effects on multiple myeloma cell viability – MM1S, calcein-AM fluorescence, 48 h, basal, profiling panel (AID 1165).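 Further: viability of MM1S multiple myeloma cells under basal unstimulated conditions.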 The settings on record: higher = more signal.
Assay [5] in a line: calcein-AM signal in unstimulated myeloma cells – cell-based, calcein-AM fluorescence, 48 h, PK04 Diversity Set, profiling panel (AID 1166).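 Further: cells grown under basal conditions without added stimulus.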 The settings on record: RPMI8226 myeloma viability, higher = more signal.
Assay [6] can be described thus: JC-1 mitochondrial signal, unstimulated HepG2 cells – cell-based, JC-1 fluorescence, 24 h, 100 nL compound, profiling panel (AID 1167). The settings on record: HepG2 mitochondrial potential, higher = more signal.
The nature of assay [7]: JC-1 mitochondrial signal, unstimulated adipocytes – cell-based, JC-1 fluorescence, 3T3-L1 adipocytes, 24 h, 100 nL compound, profiling panel (AID 1168). The settings on record: JC-1 mitochondrial fluorescence, higher = more signal, called active from +8 up or from −8 down.
A short description of assay [8]: JC-1 mitochondrial signal, unstimulated myeloma cells – cell-based, JC-1 fluorescence, RPMI8226, 24 h, 100 nL compound, profiling panel (AID 1169). The settings on record: JC-1 mitochondrial potential fluorescence, higher = more signal.
The nature of assay [9]: JC-1 mitochondrial signal, unstimulated MM1S myeloma – cell-based, JC-1 fluorescence, 24 h, 100 nL compound, profiling panel (AID 1170). The settings on record: MM1S mitochondrial potential, higher = more signal.
A short description of assay [10]: resazurin metabolic signal in A549 cells – cell-based, resazurin fluorescence, 24 h, PK04 Diversity Set, profiling panel (AID 1171). The settings on record: A549 viability, higher = more signal, called active from +8 up or from −8 down.
Further: test concentration not given here.

For `CN1C(=O)C2C(C1=O)C1C=C(CCCO)C2C(c2ccc(CN3CCCC3)cc2)N1C` (stereo not given), the z-score was -0.259 in assay [1]; 0.617 in assay [2]; -0.94 in assay [3]; 0.312 in assay [4]; -1.55 in assay [5]; 0.48 in [6]. For the same compound, the z-score in assay [7] was -0.319 (inactive); in assay [8], -0.667; in [9] it was 0.287; in [10] it was -1.1 (inactive).

For the compound `COCCOC(=O)N1C(=O)[C@@]2(c3cc(C#CCNC(N)=O)ccc31)[C@H](c1ccc(O)cc1)N1[C@H](c3ccccc3)[C@H](c3ccccc3)OC(=O)[C@H]1[C@@H]2C(=O)N1CCCCCCC1`, the z-score in assay [1] was -0.55; in assay [2] it was 0.012; in [3], -0.49; in [4], -0.441; in assay [5], 0.0294; in assay [6] it was -1.85. In addition, the z-score was -0.731 (inactive) in assay [7], 0.399 in assay [8], 0.298 in assay [9] and 0.215 (inactive) in assay [10].

For the compound `COc1ccc(O[C@H]2C=C[C@@H](c3ccccc3)O[C@@H]2COC(=O)CCC(C)=NO[C@@H](C)c2cc(-c3c(C)cc(C)cc3C)no2)cc1`, the z-score is -0.845 in assay [1]; 0.0504 in [2]; 0.033 in assay [3]; 0.0731 in assay [4]; -0.644 in assay [5]; 0.48 in assay [6]. Further, the z-score in assay [7] was -1.34 (inactive); in assay [8], 0.129; in assay [9] it was -0.424; in assay [10] it was 1.8 (inactive).

Regarding `Cc1cc2c(nc1C)CCCN2CC(O)CN1CCN(C)CC1` (stereo not given), the z-score in assay [1] was 0.306; in assay [2], 0.411; in assay [3] it was -1.09; in assay [4] it was 0.241; in assay [5], -0.342; in assay [6], -0.601. The z-score in [7] is -0.625 (inactive); in [8], 0.142; in assay [9], 0.842; in assay [10], -0.726 (inactive).

Regarding `C=CC[C@@H]1C=C[C@H](ON=C2c3cc(OC)ccc3O[C@H](c3cccc(OC)c3)[C@H]2O)[C@@H](CO)O1`, the z-score in assay [1] is 0.27; in assay [2], -0.855; in assay [3], 0.925; in assay [4] it was 0.334; in [5] it was -0.0859; in [6], -1.45. Moreover, the z-score is 0.704 (inactive) in assay [7], -0.148 in assay [8], -1.12 in [9] and -1.25 (inactive) in assay [10].

For the compound `O=C1[C@H]2[C@H]3[C@H](O)[C@H](O)CC(=NO[C@@H]4O[C@H](CO)[C@@H](O)[C@H](O)[C@H]4O)[C@H]3CC[C@H]2C(=O)N1Cc1ccc2c(c1)OCO2`, the z-score in [1] was 1.26; in [2] it was -1; in [3], -0.254; in [4] it was -0.19; in [5] it was 0.0119; in [6], -0.102. In addition, the z-score in [7] is 0.48 (inactive); in [8], -0.0781; in [9] it was -1.13; in assay [10] it was 0.443 (inactive).

As to `COc1ccc(O[C@H]2C=C[C@@H](c3ccccc3)O[C@@H]2COC(=O)CCC(C)=NOC[C@@H](C)[C@H](OCc2ccccc2)C(C)C)cc1`, the z-score in assay [1] is -0.0801; in assay [2] it was 0.13; in [3], -0.442; in assay [4], -0.0358; in assay [5], -1.02; in assay [6], 0.577. Besides, the z-score in [7] was -1.61 (inactive); in assay [8], 0.815; in assay [9], -0.146; in assay [10] it was 1 (inactive).

`CC(=O)OC[C@H]1O[C@@H](ON=C(C)CCN2CCc3nc(-c4ccccc4)c(-c4ccccc4)cc3C2)[C@H](OC(C)=O)[C@@H](OC(C)=O)[C@@H]1OC(C)=O`: the z-score in [1] is -0.21; in assay [2], 0.565; in assay [3] it was 0.69; in assay [4], -0.0213; in [5] it was -0.162; in assay [6], 1.11. In addition, the z-score in assay [7] was -1.19 (inactive); in [8], -0.522; in [9], 0.231; in assay [10] it was -0.282 (inactive).

As for `COCC(=C=CC[C@@H](O)c1ccccc1OCCO)CCO`, the z-score is 1.31 in assay [1]; 0.177 in assay [2]; 0.792 in assay [3]; 0.699 in [4]; 0.551 in [5]; 0.429 in assay [6]. Further, the z-score in [7] was 0.432 (inactive); in assay [8] it was -0.631; in assay [9] it was 0.918; in assay [10], 0.675 (inactive).

`C#CCCCON=C1C[C@@H](O)[C@@H](O)[C@@H]2[C@@H]3C(=O)N(CCC(=O)OCC)C(=O)[C@@H]3CC[C@@H]12`: the z-score was -0.284 in assay [1]; -0.533 in [2]; -0.675 in assay [3]; 0.17 in assay [4]; -0.608 in assay [5]; -1.18 in assay [6]. Moreover, the z-score in assay [7] is -1.66 (inactive); in assay [8] it was 0.213; in [9], -0.123; in assay [10], -0.0981 (inactive).

Consider `N#Cc1ccc(NN2C(C(O)c3cc(C(F)(F)F)cc(C(F)(F)F)c3)C=CC3C(=O)N(c4ccccc4)C(=O)C32)cc1` (stereo not given), for which the z-score in assay [1] was -0.676; in assay [2], -0.461; in assay [3] it was -1.22; in assay [4], -1.45; in assay [5], -3.8; in assay [6] it was -2.78. Further, the z-score in assay [7] is -0.189 (inactive); in assay [8], -0.754; in assay [9], 0.0337; in assay [10], -0.557 (inactive).

Consider `CCCCc1nc2c(c3c1C[C@H](C)OC3)CN(CCC(C)C)CC2`, for which the z-score is 1.25 in assay [1]; -0.11 in [2]; 0.597 in [3]; 0.411 in assay [4]; -1.35 in assay [5]; 2.01 in assay [6]. Besides, the z-score was -0.836 (inactive) in assay [7], -0.0883 in assay [8], 0.301 in assay [9] and 0.6 (inactive) in assay [10].

For the compound `COc1ccc([Si](C)(C)[C@H]2[C@H](CC(=O)N3CCC[C@H]3CO)O[C@@]3(C(=O)N(Cc4cccc(N5C(=O)COc6ccccc65)c4)c4ccccc43)[C@@H]2C)cc1`, the z-score was 0.819 in assay [1]; 0.198 in assay [2]; 1.01 in assay [3]; -2.42 in assay [4]; -4.37 in assay [5]; 4.27 in [6]. Further, the z-score in assay [7] is 1.86 (inactive); in assay [8] it was -0.938; in assay [9] it was 0.741; in assay [10], -0.343 (inactive).

Take `CO[C@@H]1COC(=O)CC=C[C@@H](C)[C@@H]2C=C[C@H](O)[C@@H](COC(=O)CCC[C@H]1C)O2`: the z-score in [1] is 0.438; in assay [2], -0.717; in assay [3], -0.101; in assay [4] it was -0.567; in assay [5], 0.403; in [6] it was -0.016. In addition, the z-score in assay [7] is -0.546 (inactive); in [8], -0.347; in assay [9], -1.23; in assay [10], -0.165 (inactive).

`O=C1C[C@@H](O)[C@@H](O)[C@@H]2[C@@H]3C(=O)N(Cc4ccc5c(c4)OCO5)C(=O)[C@@H]3CC[C@@H]12`: the z-score in [1] was 0.254; in assay [2] it was 0.797; in assay [3] it was 0.0538; in [4], 0.339; in assay [5], -0.205; in [6] it was -0.32. Besides, the z-score was -0.409 (inactive) in [7], -0.893 in assay [8], 0.358 in assay [9] and -0.14 (inactive) in assay [10].

With `O=C1[C@H]2[C@H]3[C@H](O)[C@H](O)CC(=NOCc4ccccc4)[C@@H]3CC[C@H]2C(=O)N1Cc1ccccc1`, the z-score in [1] is -0.618; in assay [2], -0.176; in assay [3] it was -0.851; in [4], 0.188; in assay [5], -0.16; in [6] it was -0.169. Also, the z-score in assay [7] is -0.399 (inactive); in assay [8], -0.164; in assay [9] it was -0.926; in [10], 1.59 (inactive).
